Shown are actives, neighbours in structure and some others; about 5.2% of the full set was active somewhere.
Coupling enz: qHTS Assay for Inhibitors of Fructose-1,6-bisphosphate Aldolase from Giardia Lamblia: Coupling assay counterscreen; coupling enzyme system counterscreen, AmpLite Red fluorescence; activity change, negative = inhibition, % at 58.2 µM, hits read low; 290,000 tested, 0.67% active; in the data active = activity change below about -30%
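Coupling enzymes only (glyceraldehyde-3-phosphate) + compound, at 57.5 uM final, 10 min RT; add substrate/coupling/AmpLite Red mix, 20 min RT; fluorescence ex 525/em 598 nm. Actives flag coupling-system interference.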
Tau FP inhib: qHTS for Inhibitors of Tau Fibril Formation, Fluorescence Polarization. 280,000 tested, 0.39% active. Microtubule-associated protein tau (Homo sapiens), P10636. Potency, µM (series often up to 57.7 µM), without a hit: at the highest dose activity, negative = inhibition, actives largely listed as inhibitors. K18 P301L tau heparin fibrillization, Alexa594 FP, 6 h; also: potency is read from the fitted curve at half-maximal effect; nearly all actives have a fitted effect of over 55% in size
Target sequence (P10636 561-689 P618L limits assumed): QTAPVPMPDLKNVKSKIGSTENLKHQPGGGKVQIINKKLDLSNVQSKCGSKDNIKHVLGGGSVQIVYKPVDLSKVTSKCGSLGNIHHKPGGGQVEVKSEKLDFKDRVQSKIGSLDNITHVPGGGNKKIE
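Recombinant K18 P301L […], labeled with Alexa 594 at 0.24 uM over 15 uM unlabeled; heparin inducer 20 uM final; 37 C, 6 hr; FP endpoint.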
Tau fibril ThT: qHTS for Inhibitors of Tau Fibril Formation, Thioflavin T Binding. AID 1460, 2008. recombinant tau K18 P301L, heparin-induced fibrillization, ThT fluorescence. Microtubule-associated protein tau (Homo sapiens), P10636. 270,000 tested, 2.1% active. Potency, µM (titrated, usually from 57.4 µM), inactives show top-dose activity, negative = inhibition, hits mostly inhibitors; also: potency is read from the fitted curve at half-maximal effect; nearly all actives have a fitted effect of over 55% in size
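Heparin-induced fibrillization of the P301L-mutant K18 repeat-domain fragment of human tau was followed by ThT binding in quantitative high-throughput format.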
Tau fluor counter: Counterscreen qHTS for Inhibitors of Tau Fibril Formation, Fluorescence Polarization; tau K18 P301L Alexa594 fluorescence, heparin fibrillization; Potency, µM (series often up to 57.7 µM), inactives show at the highest dose activity change, negative = decrease; 280,000 tested, 0.93% active; also: potency is read from the fitted curve at half-maximal effect; nearly all actives have a fitted effect of over 55% in size
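Human tau K18 P301L (15 uM unlabeled, 0.24 uM Alexa 594-labeled) in 100 mM sodium acetate pH 7 with 20 uM heparin, 6 hr at 37 C. ThT 30 uM added, 1 hr ambient; Alexa 594 FP and total fluorescence read at 555/632 nm.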
Sfp PPTase inh: qHTS Assay for Inhibitors of Bacillus subtilis Sfp phosphopantetheinyl transferase (PPTase); Potency, µM, inactives show largest response in the series, negative = inhibition, hits mostly inhibitors; Biochemical Sfp PPTase activity, qHTS; 4'-phosphopantetheinyl transferase ffp (Bacillus subtilis), Q9F4F7; AID 1490, 2009; 310,000 tested, 3.5% active;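 also: the enzyme is Sfp with the accession as filed and its product quenches rhodamine fluorescence; potency is read from the fitted curve at half-maximal effect; 0% = enzyme reaction without inhibitor and -100% = no enzyme wells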
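With Hepes-Na pH 7.6 buffer containing 10 mM MgCl2, Sfp (15 nM) modified BHQ-2-YbbR (12.5 uM) using rhodamine-CoA (5 uM). Two reads 30 minutes apart at 525/598 nm yielded each well's rate.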
Starred values were filed as active, the others as inactive; ? = inconclusive; nt = no result given; [ ] = dose if it differs, or a comment. Unless noted, calls follow the shape of the dose curve; as a rule, active = well fitted curve in the direction sought with a large enough effect; inconclusive = small, poorly fitted or top-dose-only effect, or another doubt; inactive = no such curve, though single readings can be large; an effect the other way counts as inactive or inconclusive. Unless noted, % is scaled to controls: 0 for no effect and ±100 for the full control effect.

SMILES | Coupling enz | Tau FP inhib | Tau fibril ThT | Tau fluor counter | Sfp PPTase inh
CCOc1ccc(OCc2cccc(C(=O)Nc3ccc(CN4CCCCC4)cc3)c2)cc1 | -1 | 5% | -14% | -30% | 13µM*
CCc1nn(C(CC)C(=O)NCc2ccc(OC)c(OC)c2)c(=O)c2cc3oc(C)cc3n12 (stereo not drawn) | nt | 1% | -4% | -8% | nt
CCOC(=O)c1cnc2c(N=Nc3ccccc3)c(N)nn2c1N | 1 | 0% | 2.5µM* | -11% | 11%
Cc1ccc(C)c(N2C(=O)N(Cc3cc(=O)n4ccccc4n3)c3ccccc3S2(=O)=O)c1 | nt | 3% | -13% | -29% | nt
COc1ccc(-c2ccc(CCC(=O)O)o2)cc1 | 4 | -3% | ? | -13% | 14µM*
Cc1ccc(-c2nc3c(c(=O)c4ccccc4n3C)c(=O)n2Cc2ccco2)cc1 | 6 | ? | ? | -2% | 4µM*
CCOc1ccc(Nc2nc3ccccc3n3c(CC)nnc23)cc1 | nt | 5% | ? | -15% | nt
O=C(Nc1nc2ccccc2s1)c1ccc(N2CCCCC2)c([N+](=O)[O-])c1 | -1 | -14% | 4.5µM* | ? | -27%
Clc1ccccc1CSc1nnc(-c2ccccn2)n1Cc1ccco1 | -1 | -2% | -22% | -9% | 56µM*
CC(C)OC(=O)C(C(=O)OC(C)C)=C1SC=CS1 | nt | nt | nt | nt | 16%
Cc1nn(CC(=O)N2CCCCC2)c(=O)c2cc3occc3n12 | nt | -4% | 3% | -3% | nt
O=C(O)CCC(=O)Nc1sc2c(c1C(=O)NC1CCCC1)CCCC2 | nt | nt | nt | nt | 14%
CCOC(=O)c1ccc(NC(=O)c2c(NCc3sccc3C)sc3c2CCCCC3)cc1 | nt | -21% | 32µM* | -28% | nt
N#CCCN1CCN(Cn2c3ccccc3c3ccccc32)CC1 | -2 | -4% | -1% | -15% | 13%
O=C(COc1ccc([N+](=O)[O-])cc1)N/N=C/c1ccccn1 | 3 | 0% | ? | -5% | 79µM*
O=C(O)C1CSC(c2ccc3c(c2)OCO3)N1 (stereo not drawn) | 6 | ? | ? | -15% | 25µM*
CCC[n+]1c2ccccc2cc2ccccc21 | 3 | nt | nt | nt | 50µM*
O=C(CSc1nc(-c2ccccc2)[nH]c1-c1ccccc1)Nc1ccc2c(c1)OCO2 | nt | 2% | ? | 7.1µM*[quencher] | nt
Cc1cc(=O)oc2cc(Oc3ccc([N+](=O)[O-])cc3[N+](=O)[O-])ccc12 | 6 | 0% | ? | 13µM*[quencher] | -5%
N=C(N)SCCN=C(N)N | 1 | nt | nt | nt | 3%
COCCOC(=O)c1c(C)n(C)c2ccc(OC(=O)c3c(OC)cccc3OC)cc12 | -2 | nt | nt | nt | 28µM*
Cc1ccc2c(NC(=S)NC(=O)c3ccccc3)cccc2n1 | nt | nt | nt | nt | 56µM*
Cc1cccc(NC(=O)c2cnn(-c3ccccc3)c2-n2cccc2)c1C | nt | -3% | -4% | 1% | nt
CCOC(=O)c1cnc2c(-c3ccccc3)cnn2c1N | 2 | 1% | -14% | -10% | 21%
CCN1/C(=C/c2ccc3cc(C)ccc3[n+]2CC)Sc2ccccc21 | 6 | ? | 18µM* | 14% | 11µM*
SMILES | Coupling enz | Tau FP inhib | Tau fibril ThT | Tau fluor counter | Sfp PPTase inh
Clc1cccc(/C(Cc2nc3ccccc3[nH]2)=N\Nc2ccccc2)c1 | 1 | ? | ? | 7.1µM*[quencher] | 11%
COc1ccc(-c2nc3ccccc3n3c(-c4cccc(C)c4)c4c(=O)n(C)c(=O)n(C)c4c23)cc1 | nt | 3% | -7% | -5% | nt
CC(=O)Nc1ccc(NC(=O)c2ccc3c(c2)N(Cc2cccc(Cl)c2)C(=O)c2ccccc2S3(=O)=O)cc1 | nt | 16µM* | -11% | ? | nt
CCCCNc1cc(NC(C)=O)cc2cc(OC)c(OC)cc12 | -44* | -11% | -20% | -13% | 1%
O=C(Nc1ccc(Cl)cc1)c1cc2c(-c3ccccc3)nn(-c3ccccc3)c2s1 | nt | 25µM* | 11% | -27% | nt
CCc1cccc(CC)c1NC(=S)/C(=C(\[O-])c1ccc(Cl)s1)[n+]1ccccc1 | 0 | 0% | ? | -21% | -15%
CSC1=NS(=O)(=O)c2c(C)nn(C)c2S1 | 6 | ? | 16µM* | -20% | 6.3µM*
CC(/C=N/NC(=O)c1cc(-c2ccncc2)nc2ccccc12)=C\c1ccco1 | -40* | -5% | ? | ? | 22µM*
Cc1ccc(Cc2nc3ccccc3nc2SCC(=O)N2CCCCC2)cc1 | nt | 10% | -11% | -7% | nt
Cc1cc(N=Cc2c(O)n(-c3cccc(C(F)(F)F)c3)c(=O)c3ccccc23)no1 | 3 | ? | ? | -6% | 63µM*
CCOc1ccc(C2C3=C(CCCC3=O)Nc3ccc4ncccc4c32)cc1 (stereo not drawn) | -2 | 13% | nt | ? | -7%
CC(C)c1ccc(N2CCN(C(=O)c3ccccc3NC(=O)/C=C\C(=O)O)CC2)cc1 | 0 | -1% | -26% | -13% | 79µM*
NC(=O)CNc1n[nH]c(=S)[nH]c1=O | 3 | -2% | -9% | -10% | 79µM*
CCOc1ccc2nc(NC(=O)c3ccoc3C)sc2c1 | -7 | 9% | -13% | -22% | 89µM*
O=C(CSc1nc2cc(C(=O)NC3CCCC3)ccc2c(=O)n1CC1CCCO1)c1cccc(Cl)c1 (stereo not drawn) | nt | 4% | -11% | -12% | nt
Cc1cccc(CNc2ccnc(-c3ccoc3)n2)c1 | -3 | -11% | ? | -20% | 50µM*
CCOc1cccc(CC(=O)N2CCc3c([nH]c4ccc(OC)cc34)C2c2ccc(F)cc2)c1OCC (stereo not drawn) | nt | -1% | -12% | -26% | nt
COc1cc2c3c(c1)C(C)CC(C)(C)N3C(=O)C2=O (stereo not drawn) | -2 | 5% | ? | -22% | 23%
COc1cccc(NC(=O)C(=O)NCCc2csc(-c3ccc(C(F)(F)F)cc3)n2)c1 | nt | -10% | -4% | -19% | nt
c1cncc(CSc2nnc(-c3cccnc3)n2Cc2ccco2)c1 | 0 | 6% | -3% | -1% | 16%
CC(=O)OCC1=C[C@H]2[C@@H]3C(C)(C)[C@]3(OC(C)=O)C[C@@H](C)[C@]2(O)[C@@H]2C=C(C)C(=O)[C@@]2(O)C1 | -6 | nt | nt | nt | 4%
O=C(NCc1n[nH]c(=S)n1-c1ccc(F)cc1)c1ccc(S(=O)(=O)N2CCOCC2)cc1 | 8 | ? | -9% | -13% | 45µM*
Cc1ccc2c(C)ccc(O)c2n1 | -7 | 2% | -5% | -8% | 45µM*
Cc1ccc2nc3sc(C(=O)NCCCN(C)c4ccccc4)cc3cc2c1 | nt | 4% | ? | ? | nt
